A selection: hits, their analogues and other compounds. The true share with any hit is near 4.5%.
PfHsp90 set2: growth inhibition of yeast expressing Plasmodium Hsp90; inhibition, % at 9.4 µM; 310,000 compounds, 0.32% hits; S. cerevisiae expressing PfHsp90, BacTiter-Glo ATP, 48 h; yeast lacking PDR1 and PDR3 efflux regulators;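 active = every replicate shows inhibition above about 80%, whatever the replicate mean, limit read from the data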;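 also: 0% = DMSO neutral controls and 100% = 20 µM radicicol positive controls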
tim10-1 inh: inhibits growth of tim10-1 mutant yeast. S. cerevisiae tim10-1 ts strain growth, BacTiter-Glo, 24 h. inhibition, % at 20 µM. 330,000 compounds, 2.2% hits. AID 463190;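 active = inhibition of at least 40%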;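 also: mutant grown at 25 °C; 0% = DMSO wells with yeast and 100% = wells holding no yeast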
TIM10 inh: growth inhibitors of TIM10 yeast strain; inhibition, % at 10 µM; S. cerevisiae TIM10 strain growth, BacTiter-Glo luminescence, 24 h; 330,000 compounds, 1.4% hits;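 active = inhibition of 40% or more at the single tested concentration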;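 also: wild-type TIM10 isogenic control strain grown at permissive 25 °C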
NALP3 yeast inh: blocks the NALP3 inflammasome reconstituted in yeast. Yeast reconstituted NLRP3/ASC/caspase-1, beta-gal luminescence, 24 h. inhibition, % at 10 µM. 330,000 compounds, 0.39% hits;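 active = inhibition of 50% or more; inactive = inhibition below 50%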;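 also: plate controls were induced DMSO wells for no effect and uninduced yeast grown without galactose for full effect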
tim23-1 inh: inhibits growth of tim23-1 mutant yeast; S. cerevisiae tim23-1 growth, BacTiter-Glo luminescence, 24 h; inhibition, % at 20 µM; 330,000 compounds, 1.3% hits;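 active = growth inhibition of the mutant yeast at or above 50%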;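 also: temperature-sensitive mutant grown at 25 °C; plate controls were DMSO-treated mutant yeast for no effect and medium wells lacking yeast for full effect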
SKKanGAS inh: SKKanGAS growth inhibition | 300,000 compounds, 1.3% hits | S. pyogenes SKKanGAS, kanamycin growth, BacTiter-Glo, 6 h | inhibition, % at 7.5 µM | AID 1662;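 active = mean replicate score, as percent of positive control median, at least 50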;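 also: strain carries kanamycin resistance gene driven by streptokinase promoter and grows in 40 µg/ml kanamycin; loss of luminescence reflects streptokinase promoter inhibition or plain growth inhibition; 0% = median of DMSO wells and 100% = positive control at its reference dose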
tim10-1 confirm: tim10-1 yeast growth inhibition, confirmed. shares compounds with tim10-1 inh. S. cerevisiae tim10-1 ts strain growth, BacTiter-Glo, 24 h. inhibition, % at 20 µM. 7,400 compounds, 56% hits. AID 463213;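 active = inhibition of yeast growth at or above a set limit in either of two repeat tests at 20 µM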;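 also: tim10-1 mutant grown at permissive 25 °C to find synthetic lethal compounds; 0% = DMSO yeast wells and 100% = medium wells without yeast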
Starred values were filed as active, the others as inactive; nt = no result given.

SMILES	PfHsp90 set2	tim10-1 inh	TIM10 inh	NALP3 yeast inh	tim23-1 inh	SKKanGAS inh	tim10-1 confirm
Cc1nn(Cc2ccc(Cl)c(Cl)c2)c(C)c1NC(=O)c1noc2c1CCCCC2	4	8	8	-9	15	3	nt
CCOC(=O)C1CCCN(S(=O)(=O)c2ccc3c(c2)CC(C)N3C(=O)C2CC2)C1 (centres undefined)	6	27	27	8	27	-10	nt
COC(=O)CC1COc2ccccc2N1S(=O)(=O)c1ccc(OC)cc1 (centres undefined)	-4	9	-4	5	12	6	nt
O=C(O)c1ccc(/C=C2/SC(=S)N(Cc3ccccc3)C2=O)cc1	-42	nt	nt	nt	nt	5	nt
Nc1nc(Cl)cc(N2CCC(c3cc(-c4ccc(Cl)cc4)n[nH]3)CC2)n1	-32	84*	35	8	48	21	73*
COc1ccc(CN(Cc2ccccn2)C(=O)CN2C(=O)COc3ccccc32)cc1	-6	26	14	2	32	-3	nt
Cn1c(N/N=C/c2cc3ccccc3nc2Cl)nc2ccccc21	51	42*	21	30	30	6	33*
O=c1c2ccccc2cnn1CCOc1cccc(Br)c1	14	-3	19	38	17	-8	nt
CCN(CC)C(=O)COC(=O)C1=NN(c2cc(C)ccc2C)C(=O)CC1	-6	4	7	7	-6	-2	nt
O=S(=O)(Cc1cc(NCc2ccccc2)nc(-c2ccncc2)n1)c1ccccc1	-27	2	-16	5	-5	6	nt
CC(/C=N/NC(=O)c1ccncc1)=C\c1ccccc1	13	2	5	4	10	-8	nt
O=C(Nc1cccc(S(=O)(=O)N2CCOCC2)c1)c1cc(S(=O)(=O)N2CCOCC2)c(Cl)cc1Cl	19	nt	nt	nt	nt	nt	nt
Cc1cc(C)c2nc(SCc3ccc([N+](=O)[O-])cc3)nc(C)c2c1	nt	14	5	-6	8	1	nt
COc1ccc(CCNC(=O)CCCc2nnc3n(C)c(=O)c4sccc4n23)cc1OC	-18	9	-10	22	-2	-1	nt
CCOC(=O)c1ccc(NC(=O)c2nc(S(=O)(=O)Cc3ccccc3)ncc2Cl)cc1	9	55*	0	2	31	82*	21
Cc1cccc(C(=O)NCCCNC(=O)c2ccc(C)nc2)c1	-3	0	0	14	2	1	nt
O=C(Nc1ncc(Cc2cccc(Cl)c2Cl)s1)C1CCCO1 (centres undefined)	-12	-7	-31	25	30	8	nt
N#Cc1ccc(CN2CCN(C(=O)c3cccc(S(=O)(=O)N4CCCCCC4)c3)CC2)cc1	18	-10	9	12	15	nt	nt
Cc1ccc(-c2csc3nc4c5ccccc5c(NCCCN5CCOCC5)nn4c(=O)c23)cc1	nt	43*	-1	9	18	5	39*
O=C(CC(Nc1ccccc1)C(=O)O)c1ccccc1 (centres undefined)	3	16	8	11	17	5	nt
S=c1[nH]nc(-c2ccco2)n1/N=C/C=C/c1ccccc1	5	41*	37	1	36	-10	30*
Cc1c(C(=O)NCCCN2CCOCC2)sc2ncnc(N3CCN(c4ccccc4)CC3)c12	-4	nt	nt	nt	nt	nt	nt
CCOC(=O)N1CCN(S(=O)(=O)c2ccc(C(=O)N(CCN(C)C)c3nc4ccc(CC)cc4s3)cc2)CC1	16	31	7	23	8	4	nt
c1ccc(Oc2nc(N3CCOCC3)nc(N3CCOCC3)n2)cc1	-8	19	7	23	26	-4	nt
N/C(=N\OC(=O)CCCc1ccccc1)c1ccccc1Cl	0	50*	31	2	49	12	59*
SMILES	PfHsp90 set2	tim10-1 inh	TIM10 inh	NALP3 yeast inh	tim23-1 inh	SKKanGAS inh	tim10-1 confirm
CSc1cccc(NC(=O)C2CCCN(c3ncnc4c3nc3n4CCCCC3)C2)c1 (centres undefined)	3	48*	9	16	38	12	4
CCOc1cccc(/C=N/Nc2ccc(S(=O)(=O)N(CC)CC)cn2)c1O	-11	41*	28	-7	20	91*	27
CC1CCN(S(=O)(=O)c2ccc(NC(=O)c3ccncc3)cc2)CC1	-37	37	18	18	30	-2	nt
Cn1c2ccccc2c(=O)c2cc(C#CC3(O)CCCCC3)ccc21	0	44*	-7	-35	-3	22	39*
Cc1cc(C(=O)Cn2nc(C(=O)O)c3ccccc3c2=O)c(C)n1-c1ccccc1	-14	42*	19	10	30	40	18
Cc1nnc(N2C(=O)C(O)=C(C(=O)c3ccco3)C2c2cccc([N+](=O)[O-])c2)s1 (centres undefined)	-3	-9	8	-1	5	10	nt
CC(C)OCCCNC(=O)c1cc(-c2cccs2)nc2ccccc12	12	31	6	15	27	3	nt
COCCNC(=O)c1cc2c(s1)-c1ccc(Cl)cc1SC2	2	42*	10	23	33	10	41*
CC(C)(C)NC(=O)CSc1ncnc2c1nnn2Cc1ccccc1Cl	0	48*	16	1	26	-4	26
Cc1c(Cl)c([N+](=O)[O-])nn1Cc1ccc(C(=O)Nc2ccc(Cl)cn2)o1	-34	47*	38	14	42	7	34*
Cc1cc(N=Nc2ccc(Cl)cc2)cc(CN2CCCC2)c1O	-4	44*	25	11	25	-1	27
CCc1noc(C)c1C(=O)N1CCN(S(=O)(=O)c2cccs2)CC1	-36	-18	4	14	13	-2	nt
Cc1[nH]c2ccc(F)cc2c1CCN(Cc1ccncc1)C(=S)Nc1ccc(F)cc1	-11	42*	-4	10	30	14	7
O=C(CCS(=O)(=O)Cc1ccccc1)N1CCc2ccccc2C1	16	47*	28	17	46	-1	40*
COc1ccc2oc(C(=O)CCC(=O)O)c(N)c2c1	11	-8	-4	-5	7	1	nt
CCOC(=O)CC1COCCN1C(=O)c1ccc2oc(Cc3ccccc3)nc2c1 (centres undefined)	6	13	10	8	18	-3	nt
Cc1cc(C=O)c(C)c2c1[nH]c1ccccc12	-99	nt	nt	nt	nt	nt	nt
Nc1ccc2oc(-c3cccc(Br)c3)nc2c1	-16	60*	37	-15	37	-5	50*
NC(=S)N/N=C/c1ccc(-c2ccccc2)o1	-11	13	27	24	11	-12	nt
CCOc1cc(C2Nc3cccc4cccc(c34)N2)ccc1O	-6	51*	32	12	37	14	29
O=c1[nH][nH]c(-c2ccccc2O)c1C(C[N+](=O)[O-])c1ccccc1 (centres undefined)	12	45*	36	31	42	-15	31

Compound activity: PubChem BioAssay, several laboratories
